# Shiga toxin inh: Shiga toxin inhibition | Vero cells, Shiga toxin protein synthesis inhibition reporter | inhibition, % at 38.7 µM | actives 9.2% (n = 290,000); in the data active = inhibition mostly above about 28%, no sharp cut-off; inactive = mostly below about 43%; also: 0% is about no effect
# CHX counter: counter-screen for Shiga toxin inhibitors: cycloheximide protein synthesis inhibition; actives 12% (n = 300,000); cell reporter, cycloheximide protein synthesis inhibition counterscreen; max response, %; in the data active = max response mostly above about 13%, no sharp cut-off; inactive = mostly below about 14%; also: read at 38.3 µM for the half of the compounds with a filed dose; 0% is about no effect
# AMA1-RON2 inh: disrupts binding of P. falciparum AMA1 to RON2; Potency, µM (series often up to 58.2 µM), without a hit: top-dose activity change, negative = inhibition, hits mostly inhibitors; actives 0.2% (n = 360,000); AlphaScreen AMA1-biotinylated RON2 peptide binding;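 also: potency is read from the fitted curve at half-maximal effect; 0% = vehicle wells and -100% = peptide control; nearly all actives have a fitted effect of over 45% in size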
#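 AMA1 (3D7) with his tag at 25 nM final met compounds first, then biotinylated RON2 peptide at 25 nM; detection used donor plus acceptor beads, 10 µg/mL apiece, read by AlphaScreen after 30 min at room temperature.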
# AmpC inh detg: blocks E. coli AmpC beta-lactamase in detergent assay; Potency, µM (series often up to 114 µM), inactives show at the top dose activity change, negative = inhibition, hits mostly inhibitors; actives 0.041% (n = 370,000); P00811; AmpC hydrolysis of nitrocefin, absorbance 480 nm, 0.01% Triton;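 also: potency is read from the fitted curve at half-maximal effect; 0% = no-compound wells and -100% = no-enzyme wells; nearly all actives have a fitted effect of over 25% in size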
# Target sequence (P00811 whole entry, looked up): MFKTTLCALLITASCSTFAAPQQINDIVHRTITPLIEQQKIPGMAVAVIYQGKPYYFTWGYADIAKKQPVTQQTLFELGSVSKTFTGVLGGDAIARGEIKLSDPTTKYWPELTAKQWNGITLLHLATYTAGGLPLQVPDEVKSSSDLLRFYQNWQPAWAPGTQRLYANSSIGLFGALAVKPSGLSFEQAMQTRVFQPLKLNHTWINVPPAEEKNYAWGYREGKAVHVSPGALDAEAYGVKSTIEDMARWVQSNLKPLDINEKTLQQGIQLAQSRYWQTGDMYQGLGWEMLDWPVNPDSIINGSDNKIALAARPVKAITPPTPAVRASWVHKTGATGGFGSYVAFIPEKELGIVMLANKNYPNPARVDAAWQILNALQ
#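 20 mM phosphate pH 7.0 + 0.01% (detergent screen) or 0.0001% Triton X-100; 5.3 nM AmpC reagent; cpd preinc 15 min RT; nitrocefin (800 uM stock) to start; A480 q20 s × 4 min; Activity was normalised to no-enzyme and no-compound control wells.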
# SARS PLpro yeast: blocks SARS-CoV papain-like protease in a yeast assay; S. cerevisiae expressing SARS-CoV PLpro, growth rescue; Potency, µM (titrated, usually from 32.9 µM), without a hit: top-dose activity, positive = growth rescue, actives largely listed as activators; actives 0.19% (n = 330,000); calls by dose curve; also: potency is read from the fitted curve at half-maximal effect; 0% is about no effect; nearly all actives have a fitted effect of over 55% in size
# AmpC no deterg: AmpC beta-lactamase inhibition without detergent | AmpC nitrocefin hydrolysis, absorbance 480 nm, 0.0001% Triton | Potency, µM (highest dose often 57.1 µM), inactives show at the highest dose activity change, negative = inhibition, usual class: inhibitors | actives 0.52% (n = 330,000) | AID 485341;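 also: potency is read from the fitted curve at half-maximal effect; plate controls were no compound for no effect and no enzyme for full effect; nearly all actives have a fitted effect of over 20% in size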
#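 20 mM phosphate pH 7.0 + 0.01% (detergent screen) or 0.0001% Triton X-100; 5.3 nM AmpC reagent; cpd preinc 15 min RT; nitrocefin (800 uM stock) to start; A480 q20 s × 4 min; Activity was normalised to no-enzyme and no-compound control wells.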
# * hit, by the source's call; ? = inconclusive; · = no result shown; + = active, no number; [ ] = dose if it differs, or a comment. This excerpt belongs to a sample that is enriched for hits. Unless noted, calls follow the shape of the dose curve; as a rule, active = well fitted curve in the direction sought with a large enough effect; inconclusive = small, poorly fitted or top-dose-only effect, or another doubt; inactive = no such curve, though single readings can be large; an effect the other way counts as inactive or inconclusive.
SMILES,Shiga toxin inh,CHX counter,AMA1-RON2 inh,AmpC inh detg,SARS PLpro yeast,AmpC no deterg
Cc1cc(C)n(/N=C/c2ccco2)c(=O)c1C#N,-3.8,-5.1,-0.6%,-4.3%,-9.4%,-23.0%
O=C(Nc1ccccn1)Nc1cccs1,38.0*,36.3*,2.2%,0.3%,4.7%,-18.3%
CSc1ncc(C(=O)Nc2ccc(C(C)=O)cc2)c(C)n1,79.7*,34.9*,-5.3%,-10.9%,0.6%,-24.3%
O=C(NCCCc1ccccc1)C1CCC(=O)N(Cc2ccc(Cl)cc2)C1 (stereo not given),38.2*,35.5*,-4.5%,-12.2%,1.1%,167.6%
Cc1ccc(N/N=C/c2ccc3c(c2)OCCO3)cc1Cl,27.7*,55.4*,-15.3%,-3.5%,-37.2%,-27.3%
O=C(Nc1ccsc1C(=O)O)c1cccc(Oc2ccccc2)c1,52.8,13.6*,-8.4%,0.6%,-6.5%,-30.7%
COc1ccc(S(=O)(=O)N2CCC(C(=O)Nc3ccccc3N3CCCC3)CC2)cc1OC,-17.9,-3.3,-15.6%,?,1.1%,62.3%
c1ccc(OCCSc2nc3ccccc3o2)cc1,98.9*,21.5*,45.3%,-17.7%,-0.5%,38.1%
CC(=O)c1sc(NC(=O)CSCc2c(C)noc2C)nc1-c1ccccc1,·,·,11.6%,5.8%,-2.5%,-18.1%
Cc1nn(CCCC(=O)Nc2cccnc2Cl)c(C)c1[N+](=O)[O-],24.1,5.7,-5.6%,6.2%,2.6%,-13.9%
Cc1sc2nc(C)n(/N=C/N(C)C)c(=O)c2c1C,-4.4,7.0,-8.8%,1.9%,-0.2%,-15.4%
C/C(CC1CC2=C(CC1(C)C)C(C)(C)CCC2)=N\NC(N)=S (stereo not given),15.8,-1.8,34.0%,13.9%,11.2µM*,-26.0%
COc1ccc(-c2nnc(N(C)C(=O)c3ccno3)s2)cc1,60.2*,26.0*,-2.8%,-0.8%,-35.7%,-8.4%
O=S(=O)(c1ccccc1)c1nc(-c2cccs2)oc1NCC1CCCO1 (stereo not given),4.1,-1.5,-3.3%,-4.7%,3.7%,-6.8%
Cc1cc(C(=O)NCC(=O)Nc2c(C)cccc2C)c(C)o1,-3.7,10.6,-6.7%,-0.8%,1.6%,-5.6%
Clc1ccsc1-c1ccnc(-n2cccc2)n1,52.0*,22.2*,46.5%,-6.5%,-1.2%,-38.4%
Cc1cc(NCc2ccncc2)ccc1Br,16.2,13.4,25.1µM*,-2.0%,-0.5%,-14.6%
CC1=C(C)CC(C(=O)NC2CCN(C(C)C)CC2)C(C(=O)O)C1 (stereo not given),-9.4,-2.3,13.9%,-8.2%,0.3%,4.9%
O=C(Nc1cccc(F)c1)Nc1ccc2c(c1)CCC2,80.0*,24.5*,0.0%,4.7%,-1.1%,-20.1%
Cc1ccc2nc(-c3ccc(SCC(=O)Nc4ccc5c(c4)OCCO5)nc3)[nH]c2c1,81.3*,107.2*,-1.0%,?,-16.8%,-26.8%
COc1cc(OC)cc(C(=O)Nc2ccc(-c3nc4ccccc4o3)cc2)c1,48.0*,11.6,-8.8%,-5.4%,2.5%,50.5%
COc1cccc(-c2nc(CCl)cs2)c1,56.9*,36.8*,0.0%,6.1%,0.5%,-5.3%
CSc1ccc(CNc2ccccn2)cc1,117.4*,38.0*,-5.5%,-1.1%,-3.3%,-19.9%
CCCNC(=S)Nc1ccc(CC(=O)OC)cc1,-7.5,3.7,16.4%,-10.4%,18.6%,-12.9%
CCc1ccc(-c2ccc(SCC(=O)Nc3nnc(C)s3)nn2)cc1,79.7*,20.8,-1.3%,-2.7%,0.0%,-38.7%
SMILES,Shiga toxin inh,CHX counter,AMA1-RON2 inh,AmpC inh detg,SARS PLpro yeast,AmpC no deterg
Fc1cccc(F)c1C(Nc1nncs1)Nc1nncs1,·,·,3.7%,·,·,·
O=C(CSc1nccn1-c1ccccc1)c1ccc(Cl)cc1,82.7*,29.5*,-18.0%,?,-5.6%,-22.1%
CCOC(=O)/C=C/C(=O)OCC(=O)N1CCN(C(=O)c2ccco2)CC1,26.9,9.0*,0.1%,-5.3%,0.6%,-10.8%
COc1ccc(OC)c(NC(=O)c2ccc(OC3CSC3)cc2)c1,28.2,20.6*,?,7.9%,-0.6%,-11.8%
CC(=O)Nc1cccc(/C(C)=N/NC(=O)c2ccc3c(c2)OCO3)c1,41.6,25.7*,6.4%,-8.1%,-1.9%,-15.2%[2.29 µM]
CC1(C)CC(=O)C2=C(C1)NC(SCC(=O)Nc1ccccc1)=C(C#N)C2c1ccco1 (stereo not given),-13.6,0.5,15.0%,?,1.0%,-22.7%
COC(=O)c1ccccc1NC(=O)C1COc2ccccc2O1 (stereo not given),122.1*,54.6*,18.5%,9.5%,-9.8%,-3.7%
Cc1nn(C)cc1/C=N/n1nnnc1N,0.8,-2.8,5.8%,1.4%,-0.7%,-7.0%
O=C(CCSc1nc2ccccc2o1)Nc1ccccc1,4.1,1.0,-1.6%,-6.9%,1.0%,-13.1%
CCN(CC)C(=O)c1ccc(C(=O)Nc2ccc(F)cc2)cc1,·,·,-2.2%,?,0.4%,-15.3%
Cc1cc(C(=O)NNC(=O)Nc2cccc(C(F)(F)F)c2)no1,-5.9,-0.8,47.9%,-4.1%,-1.0%,-13.5%
C=CCn1c(-c2cccs2)nc2nc3ccccc3nc21,44.6*,30.4*,10.1%,-9.4%,-3.7%,-22.7%
COc1ccc(C(=O)NC(=S)NCc2ccc(-c3nc4ccccc4o3)cc2)cc1OC,8.4,12.6,-11.3%,2.8%,1.6%,-5.7%
O=[N+]([O-])c1cccc(S(=O)(=O)N/N=C\c2ccc3c(c2)OCO3)c1,74.5*,43.3*,-2.6%,2.1%,1.0%,-36.8%
CCCCNC(=O)c1ccc2c(c1)NC(=O)C(CS(=O)(=O)Cc1ccc(F)cc1Cl)N2 (stereo not given),·,·,·,-6.7%,·,·
COc1ccc(CC(=O)Nc2cccc(SC)c2)cc1,19.2,16.6*,-6.6%,?,-14.0%,-30.3%
O=C(NC1CC1)c1ccc2c(Cl)c3c(nc2c1)CCCC3,67.9*,22.8*,0.0%,1.3%,-6.0%,82.7%
O=C1NC(=O)C(Cc2ccccc2)(c2ccccc2)N1 (stereo not given),·,·,0.0%,·,·,·
COC(=O)c1ccc(NC(=O)CSc2nc3ccc(OC)cc3[nH]2)cc1,·,·,·,-10.1%,·,·
CCOC(=O)c1c(C)[nH]c2cc(Br)c(OC)cc12,0.8,17.5*,9.0%,?,-5.5%,-10.3%
O=C(CN1C(=O)S/C(=C\c2cccs2)C1=O)Nc1ccc(C(=O)O)c(O)c1,0.5,-0.8,-11.6%,1.3%,0.8%,-31.5%
Cc1cc(C)cc(C(=O)NC(CC(N)=O)c2ccc(NC3CCCCCCC3)c([N+](=O)[O-])c2)c1 (stereo not given),-5.8,-1.4,-3.3%,-3.0%,-2.5%,-29.0%
N#CC(NC(=O)OCc1ccccc1)c1ccccc1 (stereo not given),·,·,9.6%,0.0%,-3.7%,-25.9%
CCCN1CCC(=O)N(C(CSc2ccc(OC)cc2)c2ccccc2)CC1 (stereo not given),155.8*,42.2*,·,·,·,·
Cc1ccc(NC(=O)c2ccccc2)s1,100.2*,38.6*,-9.6%,0.3%,-20.8%,-11.8%
CC(C)c1cc(C(=O)NNC(=S)NC2CCCCC2)cs1,51.0*,31.6*,95.7%,5.5%,-4.6%,14.1µM*

# Screening data (PubChem)
